Measured values reported in PubChem BioAssay (Tox21).
Records with an inconclusive call do not appear. Where a call stands in place of a potency, no number is given. Calls of active or inactive are those of the source. Unless noted, calls come from the whole dose curve; as a rule, active = well fitted curve in the direction sought with a large enough effect in the repeat runs; inconclusive = weak or mixed curves; inactive = no such curve, though single readings can be large; an effect the other way counts as inactive or inconclusive.

Tests used:
[1] = qHTS assay to identify small molecule agonists of the estrogen receptor alpha (ER-alpha) signaling pathway in the presence of an antagonist - cell viability counter screen (AID 1259386); details: VM7Luc4E2 viability, CellTiter-Fluor fluorescence, 22 h; series mostly up to 92.4 µM;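 note: cells exposed to compounds for 22 h at 37 °C before the viability read; nearly all actives have a fitted effect of over 30% in size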; note: potency is the fitted concentration of half-maximal effect
How it was run: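 VM7Luc4E2, stripped-serum pre-culture 5 d; 24hr plating; +ICI-182,780 10.0nM final; cpds 15 conc, 22hr, 37C/5% CO2; CellTiter-Fluor added at 21hr, fluorescence 1hr later.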

[2] = molecular target: Progesterone receptor (Homo sapiens) (UniProt P06401); assay: qHTS assay to identify small molecule agonists of the progesterone receptor (PR) signaling pathway (AID 1346784; calls by dose curve; note: nearly all actives have a fitted effect of over 30% in size); details: PR-UAS-bla HEK293T, beta-lactamase FRET ratio, 16 h; series mostly up to 92.4 µM
How it was run: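 Cells (PR-UAS-bla HEK 293T, GripTite) were plated in assay medium containing 2% charcoal-stripped FBS and incubated 6 hr. Test compounds in DMSO were added for 16 hr at 37C. FRET substrate was then loaded for 2 hr at room temperature before fluorescence reading.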

[3] = qHTS assay to identify small molecule agonists of the progesterone receptor (PR) signaling pathway - cell viability counter screen (AID 1346799; calls by dose curve; note: nearly all actives have a fitted effect of over 45% in size; note: potency is the fitted concentration of half-maximal effect); details: PR-UAS-bla HEK293T viability, CellTiter-Glo luminescence, 16 h; series mostly up to 92.4 µM
How it was run: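 Cells (PR-UAS-bla HEK293T) are plated at 3,000/well in 2% charcoal-stripped FBS medium, rested 6 hr, dosed and incubated 16 hr at 37C. CellTiter-Glo is then added and luminescence measured after 30 min at room temperature.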

[4] = qHTS assay to identify small molecule antagonists of the TGF-beta/Smad signaling pathway - cell viability counter screen (AID 1346824); details: SBE-bla HEK293T viability, CellTiter-Glo luminescence; series mostly up to 76.8 µM; note: nearly all actives have a fitted effect of over 50% in size; note: potency is the fitted concentration of half-maximal effect
How it was run: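 Cytotoxicity counter-screen run in the same wells as the beta-lactamase Smad reporter read: CellTiter-Glo luminescence after 30 min at room temperature. HEK 293T SBE-bla cells had 5 hr compound exposure at 37 C with TGF-beta1 (0.25 ng/mL stock).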

[5] = qHTS assay to identify small molecule agonists of the TGF-beta/Smad signaling pathway - cell viability counter screen (AID 1346829); details: SBE-bla HEK293T viability, CellTiter-Glo luminescence, 5 h; series mostly up to 76.8 µM; note: top concentration of the series differs between compounds; nearly all actives have a fitted effect of over 45% in size
How it was run: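 Cytotoxicity counter screen: CellTiter-Glo luminescence (30 min, room temperature) measured in the SBE-bla HEK 293T reporter wells after 5 hr compound treatment at 37 C and the 2 hr substrate step.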

[6] = qHTS assay to identify small molecule agonists of the TGF-beta/Smad signaling pathway (AID 1346859; active = well fitted activation curve with a large enough effect in the signal ratio in the repeat runs, not every such curve was filed as active; the % refers to the signal ratio); details: SBE-bla HEK293T, TGF-beta/Smad beta-lactamase reporter, 5 h; series mostly up to 76.8 µM
How it was run: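 Reporter line: HEK 293T with stably integrated SBE-controlled beta-lactamase. Compound exposure lasts 5 hr at 37 C and 5% CO2; substrate loading follows for 2 hr at room temperature, with emission read at 460 and 530 nm.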

[7] = molecular target: Thyrotropin-releasing hormone receptor (Homo sapiens) (UniProt P34981); assay: qHTS assay to identify small molecule antagonists of the thyrotropin-releasing hormone receptor (TRHR) signaling pathway (AID 1346877; active = well fitted inhibition curve with a large enough effect in the repeat runs, not every such curve was filed as active); details: TRHR-HEK293, TRH-induced calcium fluorescence, antagonist mode; series mostly up to 51.3 µM
How it was run: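 Intracellular calcium fluorescence, read kinetically every second over 3 min, reports TRH-evoked signalling in HEK293 cells carrying TRHR. Test compounds were added 5 min ahead of a 1 nM TRH challenge.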

[8] = molecular target: Thyrotropin-releasing hormone receptor (Homo sapiens) (UniProt P34981); assay: qHTS assay to identify small molecule agonists of the thyrotropin-releasing hormone receptor (TRHR) signaling pathway (AID 1346891; calls by dose curve;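 note: HEK293 cells expressing TRHR with calcium dye readout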); details: TRHR-HEK293 calcium fluorescence, agonist mode; series mostly up to 57.6 µM
How it was run: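 Cells: TRHR-Hek293, seeded and incubated 18 h. Dye loading: 2 h at 37 °C. Compound added from DMSO stock by pin tool. Read-out: kinetic calcium fluorescence over 3 min.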

[9] = qHTS assay to identify small molecule antagonists of the progesterone receptor (PR) signaling pathway - cell viability counter screen (AID 1346798); details: PR-UAS-bla HEK293T viability, CellTiter-Glo luminescence, 16 h; series mostly up to 92.4 µM; note: nearly all actives have a fitted effect of over 50% in size; note: potency is the fitted concentration of half-maximal effect
How it was run: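 Counter screen for cytotoxicity: viability of PR-UAS-bla HEK293T cells was measured with CellTiter-Glo luminescence following 16 hr compound exposure in the presence of R5020.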

[10] = molecular target: Progesterone receptor (Homo sapiens) (UniProt P06401); assay: qHTS assay to identify small molecule antagonists of the progesterone receptor (PR) signaling pathway (AID 1346795; active = well fitted inhibition curve with a large enough effect in the signal ratio in the repeat runs, not every such curve was filed as active; the % refers to the signal ratio; note: potency is the fitted concentration of half-maximal effect); details: PR-UAS-bla HEK293T, beta-lactamase FRET ratio, 16 h; series mostly up to 92.4 µM
How it was run: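 Antagonist mode: compounds tested against 1 nM (final) promegestone stimulation in HEK293T cells expressing PR-UAS-bla reporter, 16 hr at 37C, 5% CO2; beta-lactamase activity detected via B/G FRET substrate after 2 hr at room temperature.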

Progesterone receptor (Homo sapiens), sequence (P06401 whole entry, looked up): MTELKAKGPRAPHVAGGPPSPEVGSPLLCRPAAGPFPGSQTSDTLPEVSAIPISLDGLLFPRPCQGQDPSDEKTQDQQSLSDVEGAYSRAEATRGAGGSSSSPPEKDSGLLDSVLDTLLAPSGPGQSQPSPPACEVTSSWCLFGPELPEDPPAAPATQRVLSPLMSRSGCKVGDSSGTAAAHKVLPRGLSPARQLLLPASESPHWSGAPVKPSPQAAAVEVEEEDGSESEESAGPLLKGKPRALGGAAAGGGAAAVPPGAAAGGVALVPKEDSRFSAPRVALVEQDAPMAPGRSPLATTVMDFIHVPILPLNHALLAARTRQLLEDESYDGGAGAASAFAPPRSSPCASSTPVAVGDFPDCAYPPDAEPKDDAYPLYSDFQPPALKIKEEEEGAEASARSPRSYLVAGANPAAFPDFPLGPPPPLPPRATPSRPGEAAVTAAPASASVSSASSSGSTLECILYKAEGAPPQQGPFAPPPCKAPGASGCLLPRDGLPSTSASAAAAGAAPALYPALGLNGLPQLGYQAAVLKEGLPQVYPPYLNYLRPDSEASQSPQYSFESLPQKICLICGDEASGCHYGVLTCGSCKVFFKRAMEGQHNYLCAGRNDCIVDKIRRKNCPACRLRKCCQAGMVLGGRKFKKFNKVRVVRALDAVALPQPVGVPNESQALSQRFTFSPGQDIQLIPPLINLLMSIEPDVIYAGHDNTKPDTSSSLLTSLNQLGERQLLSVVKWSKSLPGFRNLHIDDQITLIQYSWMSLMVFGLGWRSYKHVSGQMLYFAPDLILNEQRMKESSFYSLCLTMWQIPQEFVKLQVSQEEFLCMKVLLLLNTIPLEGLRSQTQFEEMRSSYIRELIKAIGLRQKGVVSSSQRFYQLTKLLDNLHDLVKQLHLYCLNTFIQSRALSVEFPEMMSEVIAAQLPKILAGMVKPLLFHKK
Thyrotropin-releasing hormone receptor (Homo sapiens), sequence (P34981 whole entry, looked up): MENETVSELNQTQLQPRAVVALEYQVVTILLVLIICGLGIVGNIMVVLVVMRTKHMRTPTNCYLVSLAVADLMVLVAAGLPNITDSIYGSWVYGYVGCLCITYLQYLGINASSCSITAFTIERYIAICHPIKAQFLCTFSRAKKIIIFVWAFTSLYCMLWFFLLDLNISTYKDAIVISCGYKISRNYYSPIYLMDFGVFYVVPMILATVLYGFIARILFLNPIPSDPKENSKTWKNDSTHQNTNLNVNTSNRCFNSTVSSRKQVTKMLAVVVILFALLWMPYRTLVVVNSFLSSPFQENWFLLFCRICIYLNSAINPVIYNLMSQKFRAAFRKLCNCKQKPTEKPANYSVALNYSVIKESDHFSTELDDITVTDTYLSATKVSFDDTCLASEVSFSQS

SMILES	Potency [1]	Potency [2]	Potency [3]	Potency [4]	outcome [5]	outcome [6]	outcome [7]	outcome [8]	Potency [9]	Potency [10]
CCC(Cl)[N+](=O)[O-] (stereo not given)	inactive	inactive	inactive	inactive	inactive	inactive	inactive	inactive		
CC(C)CC(N(C)C)C1(c2ccc(Cl)cc2)CCC1 (stereo not given)	inactive	inactive		inactive	inactive	inactive	inactive	inactive	inactive	
CCOP(=S)(OCC)Oc1ncn(-c2ccccc2)n1	inactive	inactive	inactive	inactive	inactive		inactive	inactive	inactive	
CN1C[C@@H](NS(=O)(=O)N(C)C)C[C@@H]2c3cccc4c3c(cn4C)C[C@H]21	inactive	inactive	inactive	inactive	inactive		inactive	inactive	inactive	
CC(C)(C)OC(=O)c1ncn2c1[C@@H]1CCCN1C(=O)c1c(Br)cccc1-2	inactive	inactive	inactive	inactive	inactive		inactive	inactive	inactive	
NC1=NC(=O)C(c2ccccc2)O1 (stereo not given)	inactive	inactive	inactive	inactive	inactive	inactive	inactive	inactive		
Fc1ccc(C2(Cn3cncn3)OC2c2ccccc2Cl)cc1 (stereo not given)	inactive	inactive		inactive	inactive		inactive	inactive	inactive	
CC(C)CC#N	inactive	inactive	inactive	inactive	inactive	inactive	inactive	inactive		
CCCSP(=S)(OCC)Oc1ccc(Cl)cc1Cl (stereo not given)	inactive	inactive		inactive	inactive	inactive	inactive	inactive	inactive	
CCCCOC(=O)[C@@H](C)Oc1ccc(Oc2ccc(C#N)cc2F)cc1	inactive	inactive	inactive	inactive	inactive		inactive	inactive		
c1cc[c]([Hg][c]2ccccc2)cc1	inactive	inactive			inactive		inactive	inactive	inactive	
CC(CCc1ccccc1)NC(C)C(O)c1ccc(O)cc1 (stereo not given)	inactive	inactive	inactive	inactive	inactive	inactive				
CC1CCC(=O)O1 (stereo not given)	inactive	inactive	inactive	inactive	inactive	inactive	inactive	inactive		
Nc1cc2c3c(c1)C(c1ccccc1)=N[C@@H](NC(=O)c1cccnc1)C(=O)N3CC2	inactive	inactive	inactive	inactive	inactive	inactive				
CCCCCCI	inactive	inactive		inactive	inactive	inactive			inactive	
Cc1nc(N)nc(N)n1	inactive	inactive	inactive		inactive	inactive	inactive	inactive	inactive	
CC1(C)CON(Cc2ccccc2Cl)C1=O	inactive	inactive	inactive	inactive	inactive		inactive	inactive	inactive	
COP(N)(=S)Oc1ccccc1C(=O)OC(C)C (stereo not given)	inactive	inactive	inactive		inactive				inactive	
COP(=S)(OC)Oc1ccc(S(N)(=O)=O)cc1	inactive	inactive	inactive	inactive	inactive	inactive	inactive	inactive		
CC(C)(C)NCC(O)c1cc(Cl)c(N)c(Cl)c1 (stereo not given)	21.1 µM (active)	inactive	inactive	inactive	inactive	inactive				
O=C(NCO)NCO	inactive	inactive	inactive	inactive	inactive	inactive				
CC(COc1ccc(Oc2ccccc2)cc1)Oc1ccccn1 (stereo not given)	inactive	inactive		inactive	inactive	inactive	inactive	inactive		
Nc1n[nH]c(N)n1	inactive	inactive	inactive	inactive	inactive		inactive	inactive		

SMILES	Potency [1]	Potency [2]	Potency [3]	Potency [4]	outcome [5]	outcome [6]	outcome [7]	outcome [8]	Potency [9]	Potency [10]
COC(=O)COc1ccc(Cl)cc1Cl	inactive	inactive	inactive	inactive	inactive		inactive	inactive	inactive	
COC(=O)C(C)Oc1ccc(Oc2ccc(Cl)cc2Cl)cc1 (stereo not given)	inactive	inactive		inactive	inactive	inactive			inactive	
O=S(=O)(O)C(F)(F)C(F)(F)C(F)(F)C(F)(F)C(F)(F)C(F)(F)F	inactive	inactive		inactive	inactive	inactive			inactive	
CC1COC2(c3ccccc3Cl)c3cc(Cl)ccc3NC(=O)CN12 (stereo not given)	inactive	inactive	inactive	inactive	inactive	inactive				
ClC(Cl)(Cl)C(Cl)(Cl)Cl	inactive	inactive	inactive	inactive	inactive	inactive				
O=C(CCCN1CCC(n2c(=O)[nH]c3ccccc32)CC1)c1ccc(F)cc1	inactive	inactive		inactive	inactive	inactive				
CNNC	inactive	inactive	inactive	inactive	inactive		inactive	inactive	inactive	
CC(C)CP(=S)(S)CC(C)C	inactive	inactive		inactive	inactive	inactive	inactive	inactive		
COc1cccc(C(=O)NN(C(=O)c2cc(C)cc(C)c2)C(C)(C)C)c1C		inactive	inactive	inactive	inactive	inactive	inactive	inactive		
Cc1ncc2n1-c1ccc(Cl)cc1C(c1ccccc1F)=NC2	inactive	inactive		inactive	inactive	inactive		inactive		
CC(CC(C#N)(c1ccccc1)c1ccccc1)N(C)C (stereo not given)		inactive		inactive	inactive	inactive	inactive	inactive		
Clc1cccc(N2CCNCC2)c1		inactive		inactive	inactive	inactive				inactive
CC(=O)CCc1ccc2c(c1)OCO2	inactive	inactive		inactive	inactive		inactive	inactive		
CN/C(=N\[N+](=O)[O-])NCC1CCOC1 (stereo not given)	inactive		inactive	inactive	inactive	inactive	inactive	inactive	inactive	
O=[N+]([O-])c1cccc2c([N+](=O)[O-])cccc12	inactive			inactive	inactive	inactive	inactive	inactive		inactive
CCOP(=S)(OCC)Oc1nc(Cl)n(C(C)C)n1	inactive			inactive	inactive		inactive	inactive	inactive	
CCNc1nc(NC(C)C)nc(OC)n1	inactive		inactive	inactive	inactive	inactive	inactive	inactive	inactive	
O=[N+]([O-])c1ccc2c3c(cccc13)CC2	inactive		inactive	inactive	inactive	inactive	inactive	inactive	inactive	24.3 µM (active)
CC(C)(C)C(=O)C(Oc1ccc(Cl)cc1)n1cncn1 (stereo not given)		inactive		inactive	inactive	inactive	inactive	inactive		
CC1(C)C(=O)NC(=O)NC1=O	inactive	inactive		inactive	inactive	inactive	inactive	inactive		
O=C1OC(CCN2CCCCC2)OC1(c1ccccc1)c1ccccc1 (stereo not given)	inactive			inactive	inactive		inactive	inactive		
CCOP(=S)(OCC)Oc1cc(-c2ccccc2)on1	inactive	inactive			inactive	inactive	inactive	inactive		
C[C@]1(O)CC[C@H]2[C@@H]3CCC4=CC(=O)CC[C@]4(C)[C@@]3(F)[C@@H](O)C[C@@]21C	inactive				inactive	inactive				

SMILES	Potency [1]	Potency [2]	Potency [3]	Potency [4]	outcome [5]	outcome [6]	outcome [7]	outcome [8]	Potency [9]	Potency [10]
CCCCCCBr	inactive		inactive	inactive	inactive				inactive	
Cc1nnc2n1-c1sc(CCC(=O)N3CCOCC3)cc1C(c1ccccc1Cl)=NC2	inactive		inactive	inactive	inactive				inactive	inactive
CCN(CC)CCOC(=O)C(C)(c1ccccc1)c1ccccc1		inactive	inactive	inactive	inactive	inactive	inactive	inactive		inactive
COc1ccc2c(c1OC)CN1CCc3cc4c(cc3C1C2)OCO4 (stereo not given)		inactive	inactive	inactive	inactive		inactive	inactive	inactive	
O=C(Nc1ccccc1)N(Cc1ccc(Cl)cc1)C1CCCC1		inactive		inactive	inactive	inactive	inactive	inactive	inactive	
[O]=[Cd]		inactive	inactive	inactive	inactive	inactive	inactive	inactive	inactive	inactive
COc1cccc2c1cc([N+](=O)[O-])c1c(C(=O)O)cc3c(c12)OCO3	61.1 µM (active)	inactive		inactive	inactive		inactive	inactive		
COc1cc2c(cc1OC)[C@@]13CCN4CC5=CCO[C@H]6CC(=O)N2[C@H]1[C@H]6[C@H]5C[C@H]43		inactive	inactive	inactive	inactive	inactive	inactive	inactive	inactive	
CCC(C)(C)c1cc(-n2nc3ccccc3n2)c(O)c(C(C)(C)CC)c1	inactive			inactive	inactive	inactive				
C=CCC1=C(C)[C@@H](OC(=O)[C@@H]2[C@@H](C=C(C)C)C2(C)C)CC1=O	48.6 µM (active)			49 µM (active)			inactive	inactive		27.3 µM (active)
C[C@H]1CCC[C@H](O)CCCCCc2cc(O)cc(O)c2C(=O)O1		inactive		inactive	inactive	inactive	inactive	inactive		
CCC(C)n1c(=O)[nH]c(C)c(Br)c1=O (stereo not given)	inactive	inactive		inactive	inactive	inactive	inactive	inactive		
CC1(C)COP(Oc2ccccc2)OC1	inactive		inactive	inactive	inactive	inactive	inactive	inactive	inactive	
CCOC(=O)C1(c2ccccc2)CCN(CCc2ccc(N)cc2)CC1		inactive	inactive	inactive	inactive	inactive			inactive	
ClCCCN1CCN(c2cccc(Cl)c2)CC1	inactive		1.19 µM (active)	inactive	inactive	inactive	inactive	inactive		
COP(=S)(OC)Oc1c(Cl)cc(C)cc1Cl	inactive	inactive		inactive	inactive	inactive	inactive	inactive		
C#C[C@]1(O)C=C[C@H]2[C@@H]3CCC4=CC(=O)CC[C@@H]4[C@H]3CC[C@@]21CC	inactive			inactive	inactive	inactive	inactive	inactive		inactive
N#CC(Cl)(Cl)Cl	inactive		inactive	inactive	inactive	inactive			inactive	
Nc1cc(Cl)ccc1O		inactive	inactive	inactive	inactive		inactive	inactive		
CC1=C(C(=O)Nc2ccccc2)S(=O)(=O)CCO1		inactive		inactive	inactive	inactive				
COC(C)(C)C	inactive			inactive	inactive	inactive			inactive	inactive
N#CC(CCc1ccc(Cl)cc1)(Cn1cncn1)c1ccccc1 (stereo not given)	61.1 µM (active)			54.9 µM (active)					30.6 µM (active)	
